# In PubChem BioAssay AID540308 (The Scripps Research Institute Molecular Screening Center, 2011):
# The whole screen tested about 360,000 compounds, of which about 3,500 (0.97%) were called active. Shown is part of a subset that was picked to be rich in actives. Unmarked numbers belong to inactive results.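 How the source made its calls: active means activation above a per-plate cutoff, the mean activation of sample wells on that plate plus 3 SD (cut at about 8% in these data); inactive means the rest.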
# Molecular target: Melanocortin receptor 4 (Homo sapiens) (UniProt P32245)
# Test: activators of MC4R beta-arrestin recruitment – cell-based, luminescence, agonist arm of biased-ligand search, primary screen (AID 540308)
# Details: U2OS MC4R beta-arrestin complementation, at 8.9 µM, active compounds read high, percent of melanotan II response, DMSO zero
# Sequence of Melanocortin receptor 4 (Homo sapiens) (P32245 whole entry, looked up): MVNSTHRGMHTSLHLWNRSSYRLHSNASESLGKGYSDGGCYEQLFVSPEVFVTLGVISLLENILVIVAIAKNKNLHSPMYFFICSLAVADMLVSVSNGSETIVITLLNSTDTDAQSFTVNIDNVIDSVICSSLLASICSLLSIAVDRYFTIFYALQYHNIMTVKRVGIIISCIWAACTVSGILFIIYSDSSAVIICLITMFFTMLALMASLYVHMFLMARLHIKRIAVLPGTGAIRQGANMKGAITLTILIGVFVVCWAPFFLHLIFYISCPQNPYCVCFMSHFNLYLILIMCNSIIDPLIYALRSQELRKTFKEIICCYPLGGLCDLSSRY
row,SMILES,activation
1,CCNC(=O)C1(C)CCCN(Cc2noc(-c3ccccc3OC)n2)C1 (centres undefined),0.8%
2,CCOC(=O)N/N=C/c1cn(Cc2ccccc2Cl)c2ccccc12,-2.13%
3,O=C(Nc1ccc(Cl)cn1)c1ccc2c(c1)OCCO2,0.85%
4,COc1cccc2sc(N(CCCN(C)C)C(=O)C(c3ccccc3)c3ccccc3)nc12,11.3% (active)
5,CCOC(=O)C1=C(O)/C(=C/c2ccc(OCC(=O)Nc3ccc(C)cc3)cc2)N=C1C,16.8% (active)
6,CCCCNc1c(-c2ccc(OC)c(Sc3ccc(OC)cc3)c2)nc2ccc(Cl)cn12,-1.91%
7,CSc1ccc(/C=N/NC(=O)c2cccc(Cl)c2)cc1,1.13%
8,Cn1nnnc1SCC(=O)Nc1sccc1C(N)=O,0.49%
9,CN(C)CCCOc1ccc(-c2ccc3nccn3c2)cn1,-1.74%
10,O=C(NCc1ccco1)c1cccc(-c2ccc3nncn3c2)c1,1.37%
11,COc1ccc(N2CCN(C(=O)CCc3nc(-c4ccc(C)cc4)no3)CC2)cc1,-1.45%
12,CCN(CC)C(=O)Oc1ccc(Br)cc1C(=O)Nc1ccc(F)c(Cl)c1,11.6% (active)
13,COc1ccc(S(=O)(=O)N2CCOC2CNC(=O)C(=O)NCc2ccncc2)cc1C (centres undefined),0.29%
14,CCOC(=O)C1=C(CN2CCc3ccccc32)NC(=O)NC1c1ccc(Cl)cc1 (centres undefined),6.41%
15,CCN(C(=O)COC(=O)c1ccc(COc2ccc3c(C)cc(=O)oc3c2)cc1)C1CCS(=O)(=O)C1 (centres undefined),-3.78%
16,COc1ccccc1N1CCN(c2ncnc3sc(C)c(-c4ccccc4)c23)CC1,2.5%
17,CCOC(=O)C1CCCN(C(=O)c2ccc(N(C)C)cc2)CC1 (centres undefined),-0.51%
18,CC(=O)Nc1ccc(-c2cn3cccnc3n2)cc1,-2.81%
19,CN(C)CCNC(=O)c1ccc(-c2cn3c(-c4ccc(Oc5ccccc5)cc4)cnc3cn2)cc1,1.4%
20,CCCCC(=O)N(C)c1c(CC)nc2c(OCc3ccc(S(C)(=O)=O)cc3)cccn12,0.14%

row,SMILES,activation
1,CC(O)(c1cccc(F)c1)c1nc(-c2ccc3c(c2)OCO3)cs1 (centres undefined),3.56%
2,COc1ccc(Cc2nnc(NC(=O)c3ccc(OC)cc3OC)s2)cc1,16.6% (active)
3,COc1cccc(Cn2cc(/C=N/NC(=O)c3cc(O)cc(O)c3)c3ccccc32)c1,-2.32%
4,CC(=O)Nc1ccc(NC(=O)c2sc3nc4c(c(-c5ccc(C)cc5)c3c2N)CCC4)cc1,11.7% (active)
5,CCCn1c(C)cc(/C=C(\C#N)C(=O)OCC(=O)Nc2cc(OC)c(OC)c(OC)c2)c1C,1.33%
6,N#CCC(=O)N/N=C/c1cn(Cc2ccc3ccccc3c2)c2ccccc12,11.1% (active)
7,CC(C)Oc1cc(F)ccc1-c1cc(C(=O)Nc2ccc(F)cc2)[nH]n1,-0.4%
8,CC1(C(=O)NCc2cccc3ccccc23)CCN1Cc1ccc(-c2ccccc2)o1 (centres undefined),-1.17%
9,Cc1ccsc1/C=N/NC(=O)Cc1cc(=O)[nH][nH]1,-1.77%
10,COc1c(Cl)cc(C(=O)Nc2ccc(Cl)cn2)cc1Cl,10.6% (active)
11,O=C(CSc1cccc2cccnc12)N/N=C/c1cccnc1,-5.02%
12,Oc1c(Br)cc(/C=N/NC(=S)NCC2CCCO2)cc1Br (centres undefined),-1.36%
13,C=CCn1c(SCC(=O)c2ccc(Br)cc2)nnc1C(C)NC(=O)Cc1ccc(OC)cc1 (centres undefined),9.94% (active)
14,O=C(CN1CCOCC1)N/N=C/c1ccc(-c2ccc(Br)cc2)o1,-3.54%
15,Cc1ccc(C(=O)Nc2sc(Cc3ccc4c(c3)OCO4)c(C)c2C(N)=O)cc1,0.85%
16,N#Cc1ccc(-c2ccc3nccn3c2)cc1,-0.91%
17,Cc1ccc(-n2cc3ccc([N+](=O)[O-])cc3n2)cc1,16.1% (active)
18,CC1(C(=O)NS(=O)(=O)c2ccccc2Cl)CCN1C(=O)c1cccc(F)c1 (centres undefined),-0.15%
19,CCn1c(C(O)c2cc(OC)ccc2OC)nc2ccccc21 (centres undefined),-1.32%
20,COc1ccccc1-c1cc(NC(C)=O)c2ncc(-c3ccc(F)cc3)n2c1,10.3% (active)

row,SMILES,activation
1,CC(=O)Nc1cc(-c2cccc(CO)c2)cn2c(-c3cccc(C(F)(F)F)c3)cnc12,4.6%
2,CCOC(=O)N1CCN(c2c(NCCN3CCN(c4ccccc4F)CC3)c(=O)c2=O)CC1,-0.12%
3,COC(=O)CSc1nnc(-c2cccnc2)o1,-1.17%
4,CN1CCN(c2ncc3c(n2)CC(c2ccccc2F)CC3=O)CC1 (centres undefined),-1.94%
5,CCN1CCN(CCNC(=O)c2ccc(/C=C3/Sc4ccccc4N(Cc4cccc(C)c4)C3=O)cc2)CC1,13.8% (active)
6,COc1cc(C#Cc2ccc3cc(CCCO)oc(=O)c3c2)cc(OC)c1,-2.63%
7,Cc1ccc(Nc2nc(N)nc(CSc3nnc(C)s3)n2)cc1,-0.99%
8,CC(=O)Oc1ccc(NC(=O)CCC2CCCCC2)c(C(=O)O)c1,0.62%
9,CCOC(=O)N(C)c1c(CC)nc2c(OCc3ccccc3C(=O)OC)cccn12,-1.73%
10,CC(=O)Nc1cc(-c2ccc(N3CCN(C)CC3)cc2)cn2c(-c3cccc(C(=O)N(C)C)c3)cnc12,0.62%
11,CCc1nc2ccc(C(=O)NC3CCN(Cc4ccccc4)CC3)cn2c1N(C)CCN1CCOCC1,-0.77%
12,CC(OC(=O)c1ccc([N+](=O)[O-])cc1)C(=O)NCC1CCCCC1 (centres undefined),-1.32%
13,CC(=O)Nc1cccc(-c2cc3nc(NCc4cccnc4)n(C)c(=O)c3s2)c1,0.57%
14,COc1cc(CNc2ncnc3c2ncn3[C@H]2CN(Cc3cccs3)C[C@@H](CO)O2)cc(OC)c1OC,1%
15,COc1ccc(/C=N/NC(=O)Nc2ccc3nsnc3c2)c(OC)c1,13.5% (active)
16,COc1ccc(NC(=O)CN(C)C(=O)c2cc(-c3ccc(C)o3)nc3ccccc23)cc1,-0.83%
17,O=C(NCc1ccc(F)cc1)c1cc(C2CCCCN2C(=O)C2CCCCC2)on1 (centres undefined),-0.53%
18,OC(c1cc(Cl)cc(Cl)c1)c1ncc(-c2ccccc2C(F)(F)F)[nH]1 (centres undefined),-0.63%
19,Cc1ccc(NC(=O)c2sc3nc(N)c(C#N)cc3c2N)cc1,7.55%
